{"source": "PubChem BioAssay AID1117362", "about": "(Southern Research Institute, 2015)", "note": "Out of some 3,600 compounds screened, about 100 (2.8%) were called active.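 How the source made its calls: active means inhibition above 30% at one or more concentrations, seen consistently on every test date; inconclusive means results that disagree between repeat test dates; inactive means the rest.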 These entries were drawn from the full list.", "data": [{"experiment": "biotin-GST/anti-GST TR-FRET signal inhibitors, dose response, artefact control for Vif-APOBEC3G degradation inhibitor project, biochemical (AID 1117362);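 further: biotinylated GST protein used in place of GST-Vif 1-94 and biotin-A3G peptide; detects fluorescence quenchers or blockers of GST binding to anti-GST antibody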", "conditions": "TR-FRET counter screen; series mostly up to 100 µM; inhibition: at the top concentration", "values": [{"compound": "CCN1CCN(C2=NC(=O)/C(=C/c3ccc(C)o3)S2)CC1", "inhibition": "8.23% (inactive)"}, {"compound": "CC1=C(C#N)C(=O)N(C)C(C)(C)C1", "inhibition": "3.56% (inactive)"}, {"compound": "COc1ccc(Nc2ccc(OC)cc2)cc1", "inhibition": "20.4% (inactive)"}, {"compound": "S=c1[nH]nc(COc2ccc3c(c2)OCO3)n1-c1ccccc1", "inhibition": "4.81% (inactive)"}, {"compound": "COc1ccccc1C1C=C(c2ccc(C)cc2)Nc2nnnn21", "note": "(stereo not drawn)", "inhibition": "-0.76% (inactive)"}, {"compound": "CCOC(=O)C1=C(c2ccccc2)N=c2s/c(=C\\c3ccco3)c(=O)n2C1c1cccs1", "note": "(stereo not drawn)", "inhibition": "0.16% (inactive)"}, {"compound": "O=C(N/N=C/c1cn(Cc2cccc(F)c2)c2ccccc12)c1cc(O)cc(O)c1", "inhibition": "6.55% (inactive)"}, {"compound": "CSc1nc(N(CCO)CCO)c2sc3nc(-c4ccco4)c4c(c3c2n1)CCC4", "inhibition": "1.7% (inactive)"}, {"compound": "CCC(C)(C)n1nnnc1C(c1ccc2ncccc2c1)N1CCN(c2ccc(O)cc2)CC1", "note": "(stereo not drawn)", "inhibition": "11.3% (inactive)"}, {"compound": "Cc1ccc(CCC(=O)Nc2ccc(S(N)(=O)=O)cc2)o1", "inhibition": "2.11% (inactive)"}, {"compound": "COc1ccc(-n2c(Cc3cccn3C)nnc2SCC(N)=O)cc1", "inhibition": "7.71% (inactive)"}, {"compound": "c1cn2cc(CSC3CCCCC3)nc2s1", "inhibition": "2.38% (inactive)"}, {"compound": "O=C(NC1CCC(C(=O)O)CC1)OCc1ccccc1", "note": "(stereo not drawn)", "inhibition": "1.11% (inactive)"}, {"compound": "Cc1cc(C)nc(N2CCC(C(=O)O)CC2)n1", "inhibition": "0.27% (inactive)"}, {"compound": "CC(=O)OC1COC(n2ccc3ccccc32)C(OC(C)=O)C1OC(C)=O", "note": "(stereo not drawn)", "inhibition": "2.58% (inactive)"}, {"compound": "COC(=O)COc1ccc(S(=O)(=O)Nc2cc(OC)ccc2OC)cc1", "inhibition": "5.91% (inactive)"}, {"compound": "Cc1noc(/C=C/c2ccco2)c1S(=O)(=O)N1CCC(C(=O)N2c3ccccc3CC2C)CC1", "note": "(stereo not drawn)", "inhibition": "-2.34% (inactive)"}, {"compound": "CNC(=O)[C@@H]1C[C@H]1[C@@H](NC(=O)OCc1ccccc1)c1ccccc1", "inhibition": "2.14% (inactive)"}, {"compound": "O=C(Nc1ccccc1N1CCCC1)c1ccc(Br)o1", "inhibition": "5.44% (inactive)"}, {"compound": "C=CC(=O)N1C/C(=C/c2ccc(F)cc2)C(=O)/C(=C\\c2ccc(F)cc2)C1", "inhibition": "0.46% (inactive)"}, {"compound": "COc1ccc(NC(=S)NCCc2ccccc2OC)c(OC)c1", "inhibition": "-8.17% (inactive)"}, {"compound": "O=S(=O)(Nc1nccs1)c1ccc(Nc2nnc(-c3ccccc3)c3ccccc23)cc1", "inhibition": "-2.36% (inactive)"}, {"compound": "O=C1NC(c2ccc(Br)cc2)=N/C1=C/c1ccco1", "inhibition": "-4.77% (inactive)"}, {"compound": "O=C1NC(=S)N/C1=C/c1ccc(-c2c(Br)cc([N+](=O)[O-])cc2Br)o1", "inhibition": "11.7% (inactive)"}, {"compound": "O/N=C1\\CCC\\C1=C/c1ccco1", "inhibition": "1.01% (inactive)"}, {"compound": "O=P(O)(CN1CCCCCC1)CN1CCCCCC1", "inhibition": "2.91% (inactive)"}, {"compound": "CN1CCc2nc3ccc(Cl)cc3c(-c3ccccc3Cl)c2C1", "inhibition": "15.3% (inactive)"}, {"compound": "O=C1CC(Nc2ccc(N3CCOCC3)cc2)C(=O)N1c1ccccc1F", "note": "(stereo not drawn)", "inhibition": "4.96% (inactive)"}, {"compound": "O=C(O)c1ccc(Cl)c2c1C1C=CCC1C(c1ccccn1)N2", "note": "(stereo not drawn)", "inhibition": "8.39% (inactive)"}, {"compound": "CC(C)CC(=O)Nc1nnc(-c2ccco2)s1", "inhibition": "0.89% (inactive)"}, {"compound": "COc1ccc(OC)c(C2C(C(=O)Nc3ccc(F)cc3)=C(C)Nc3nc(CCCO)nn32)c1", "note": "(stereo not drawn)", "inhibition": "-2.07% (inactive)"}, {"compound": "Cc1ccc2cc(C(c3nnnn3Cc3ccccc3)N3CCc4ccccc43)c(=O)[nH]c2c1", "note": "(stereo not drawn)", "inhibition": "-2.82% (inactive)"}, {"compound": "Cc1ccc(C)c(-n2c(Cc3cc(=O)[nH]c(=O)[nH]3)nnc2SC(C)C)c1", "inhibition": "3.25% (inactive)"}, {"compound": "COCCNc1nnc(SC(C)C(=O)Nc2ccc(-c3nc4ccc(C)cc4s3)cc2)s1", "note": "(stereo not drawn)", "inhibition": "-10.4% (inactive)"}, {"compound": "CCc1cc(=O)n2[nH]c(C)c(-c3ccccc3OC)c2n1", "inhibition": "-1.39% (inactive)"}, {"compound": "O=C(CSc1nnnn1-c1ccccc1)Nc1ncc2c(n1)CC(c1ccco1)CC2=O", "note": "(stereo not drawn)", "inhibition": "0.22% (inactive)"}, {"compound": "CC/C(=C\\C(=O)c1ccncc1)Nc1ccc(O)cc1", "inhibition": "20.5% (inactive)"}, {"compound": "c1cncc(-c2csc(NCc3ccco3)n2)c1", "inhibition": "3.94% (inactive)"}, {"compound": "CCOC(=O)Cn1nnnc1C(C(C)C)N(Cc1cc2c(C)cc(C)cc2[nH]c1=O)C1CCCC1", "note": "(stereo not drawn)", "inhibition": "2.05% (inactive)"}, {"compound": "O=C(/C=C/c1ccco1)NC(=S)Nc1ccccc1N1CCOCC1", "inhibition": "4.93% (inactive)"}, {"compound": "CN(CCc1ccccc1)C(=O)c1ccc(NC(=O)Cc2ccc(NC(=O)C3CCN(C(=O)CCc4ccccc4)CC3)cc2)cc1", "inhibition": "-4.37% (inactive)"}, {"compound": "CCOC(=O)Cc1cc(=O)n2[nH]c(C)cc2n1", "inhibition": "-1.93% (inactive)"}, {"compound": "COc1ccc(-c2nc3oc4cc(OC)ccc4c(=O)c3c(=O)n2Cc2ccco2)cc1", "inhibition": "-0.8% (inactive)"}, {"compound": "O=[N+]([O-])c1c(NCCCO)cc(SCc2ccco2)c2nonc12", "inhibition": "27.4% (inactive)"}, {"compound": "Cc1cc(C(=O)CSc2nc3ccccc3c(=O)[nH]2)c(C)n1C", "inhibition": "2.05% (inactive)"}, {"compound": "COc1ccc2[nH]c3c4c(ccc3c2c1)C(=O)C=CC4=O", "inhibition": "5.16% (inactive)"}, {"compound": "O=C(NCCc1c[nH]c2ccccc12)c1ccc(S(=O)(=O)NCc2ccco2)cc1", "inhibition": "-1.73% (inactive)"}, {"compound": "Cc1oc(-c2ccc(Cl)cc2)cc1-c1nn2c(-c3ccoc3C)nnc2s1", "inhibition": "11.2% (inactive)"}, {"compound": "COc1cccc(CNC(=O)CCNS(=O)(=O)c2cccs2)c1", "inhibition": "2.89% (inactive)"}, {"compound": "COC(=O)C1=C(C)NC(=O)/C1=C\\c1cc(C)n(-c2ccccc2C)c1C", "inhibition": "0.71% (inactive)"}, {"compound": "COC(=O)C1=C(N)OC2=C(C(=O)CCC2)C1c1cccs1", "note": "(stereo not drawn)", "inhibition": "0.5% (inactive)"}, {"compound": "CC1CCCN(C(=O)CN2CCN(C(=O)c3ccco3)CC2)C1", "note": "(stereo not drawn)", "inhibition": "-3.6% (inactive)"}, {"compound": "CCOC(=O)c1c(C)oc2c1c(C=NCc1ccccn1)c(O)c1ccccc12", "inhibition": "21.7% (inactive)"}, {"compound": "Cc1ccc(C(=O)Nc2ccc(O)c(C(=O)O)c2)o1", "inhibition": "3.82% (inactive)"}, {"compound": "C=CCn1c(O)c(C(CC)=NCCN2CCOCC2)c(=O)[nH]c1=O", "inhibition": "1.31% (inactive)"}, {"compound": "O=C(Nc1ccccc1)C1=C(O)CC(c2ccco2)CC1=Nc1ccccc1", "note": "(stereo not drawn)", "inhibition": "-0.44% (inactive)"}, {"compound": "CC(C)c1ccc(/C=C/C(=O)N2CCc3ccccc3C2)cc1", "inhibition": "-2.23% (inactive)"}, {"compound": "COc1ccc(NC(=O)/C(C#N)=C\\c2ccc(Br)o2)cc1", "inhibition": "9.72% (inactive)"}, {"compound": "Cc1nn(-c2ccccc2)c2sc(C(=O)N3CCc4ccccc4C3)cc12", "inhibition": "-2.11% (inactive)"}, {"compound": "C(=C\\c1ccco1)/C=N/n1cnnc1", "inhibition": "-4.46% (inactive)"}, {"compound": "COC(=O)CSc1nnc(CNC(=O)Cc2ccccc2)n1C", "inhibition": "-1.09% (inactive)"}, {"compound": "CCOc1cc(N2CCOCC2)c(OCC)cc1NS(=O)(=O)c1ccc(Cl)s1", "inhibition": "9.78% (inactive)"}, {"compound": "COc1cccc(C2C(C#N)=C(N)OC3=C2C(=O)CC(c2ccco2)C3)c1OCc1ccc(F)cc1", "note": "(stereo not drawn)", "inhibition": "1.37% (inactive)"}, {"compound": "Cc1ccc(/C=C/C(=O)Nc2cccc(S(=O)(=O)N3CCOCC3)c2)o1", "inhibition": "3.12% (inactive)"}, {"compound": "O=C(O)C1Nc2c(C(=O)N3CCOCC3)cccc2C2C=CCC12", "note": "(stereo not drawn)", "inhibition": "0.78% (inactive)"}, {"compound": "Cc1nc2cc(N=NC3=C(O)CCCC3=O)ccc2s1", "inhibition": "26.2% (inactive)"}, {"compound": "CC1(c2ccc3noc(-c4ccccc4)c3c2)OCCO1", "inhibition": "2.44% (inactive)"}, {"compound": "CC(=C/c1ccco1)/C=N/NC(=O)Cc1cccn1C", "inhibition": "1.17% (inactive)"}]}]}
